Source: PubChem BioAssay (NCATS)
Several values for one entry are separate records, joined by “and”; a condition that tells them apart may be missing. Equal entries are not always repeated. Results filed as inconclusive are left out. Some structures have more than one record in an assay (separate samples or runs), and their calls can disagree. Activity calls are given as the source filed them. Unless noted, the call rests on the fitted dose curve; in most records, active means well fitted curve in the direction sought with a large enough effect; inconclusive means small, poorly fitted or top-dose-only effect, or another doubt; inactive means no such curve, though single readings can be large; an effect the other way counts as inactive or inconclusive.

Assays:
[1] = tested on: 7G8; experiment: qHTS profiling for inhibitors of Plasmodium falciparum proliferation (AID 504749); further: nearly all actives have a fitted effect of over 60% in size; further: potency means the concentration at half of the fitted maximal effect; details: P. falciparum in erythrocytes, SYBR Green DNA, 72 h; series mostly up to 12.8 µM
Method in brief: (§1)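 In a 72 h erythrocytic culture (37 C, humidified, 5% CO2) at 2.5% hematocrit and 0.3% starting parasitemia, compounds were tested; SYBR Green I in detergent lysis buffer stained parasite DNA overnight.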

[2] = tested on: CP203; experiment: as above; details: P. falciparum in erythrocytes, SYBR Green DNA, 72 h; series mostly up to 28.7 µM
Method in brief: as §1

[3] = tested on: CP260; experiment: as above; details: P. falciparum in erythrocytes, SYBR Green DNA, 72 h; series mostly up to 28.7 µM
Method in brief: as §1

[4] = tested on: CP291; experiment: as above; details: P. falciparum in erythrocytes, SYBR Green DNA, 72 h; series mostly up to 28.7 µM
Method in brief: as §1

[5] = tested on: CP335; experiment: as above; details: P. falciparum in erythrocytes, SYBR Green DNA, 72 h; series mostly up to 12.8 µM
Method in brief: as §1

[6] = tested on: DIV17; experiment: as above; details: P. falciparum in erythrocytes, SYBR Green DNA, 72 h; series mostly up to 28.7 µM
Method in brief: as §1

[7] = tested on: ICS; experiment: as above; details: P. falciparum in erythrocytes, SYBR Green DNA, 72 h; series mostly up to 28.7 µM
Method in brief: as §1

[8] = tested on: PC15; experiment: as above; details: P. falciparum in erythrocytes, SYBR Green DNA, 72 h; series mostly up to 28.7 µM
Method in brief: as §1

[9] = tested on: PC26; experiment: as above; details: P. falciparum in erythrocytes, SYBR Green DNA, 72 h; series mostly up to 28.7 µM
Method in brief: as §1

[10] = tested on: W2; experiment: as above; details: P. falciparum in erythrocytes, SYBR Green DNA, 72 h; series mostly up to 12.8 µM
Method in brief: as §1

[11] = tested on: AS120; experiment: as above; details: P. falciparum in erythrocytes, SYBR Green DNA, 72 h; series mostly up to 28.7 µM
Method in brief: as §1

[12] = tested on: CP191; experiment: as above; details: P. falciparum in erythrocytes, SYBR Green DNA, 72 h; series mostly up to 28.7 µM
Method in brief: as §1

[13] = tested on: CP265; experiment: as above; details: P. falciparum in erythrocytes, SYBR Green DNA, 72 h; series mostly up to 12.8 µM
Method in brief: as §1

[14] = tested on: TAB113; experiment: as above; details: P. falciparum in erythrocytes, SYBR Green DNA, 72 h; series mostly up to 28.7 µM
Method in brief: as §1

[15] = tested on: TAB165; experiment: as above; details: P. falciparum in erythrocytes, SYBR Green DNA, 72 h; series mostly up to 28.7 µM
Method in brief: as §1

[16] = target: Cytochrome P450 3A4 (Homo sapiens) (UniProt P08684); experiment: qHTS Assay for Inhibitors and Substrates of Cytochrome P450 3A4 (AID 884); details: recombinant CYP3A4, Luciferin-PPXE luminescence; series mostly up to 57.1 µM; further: nearly all actives have a fitted effect of over 50% in size; further: potency means the concentration at half of the fitted maximal effect
Cytochrome P450 3A4 (Homo sapiens), sequence (P08684 whole entry, looked up): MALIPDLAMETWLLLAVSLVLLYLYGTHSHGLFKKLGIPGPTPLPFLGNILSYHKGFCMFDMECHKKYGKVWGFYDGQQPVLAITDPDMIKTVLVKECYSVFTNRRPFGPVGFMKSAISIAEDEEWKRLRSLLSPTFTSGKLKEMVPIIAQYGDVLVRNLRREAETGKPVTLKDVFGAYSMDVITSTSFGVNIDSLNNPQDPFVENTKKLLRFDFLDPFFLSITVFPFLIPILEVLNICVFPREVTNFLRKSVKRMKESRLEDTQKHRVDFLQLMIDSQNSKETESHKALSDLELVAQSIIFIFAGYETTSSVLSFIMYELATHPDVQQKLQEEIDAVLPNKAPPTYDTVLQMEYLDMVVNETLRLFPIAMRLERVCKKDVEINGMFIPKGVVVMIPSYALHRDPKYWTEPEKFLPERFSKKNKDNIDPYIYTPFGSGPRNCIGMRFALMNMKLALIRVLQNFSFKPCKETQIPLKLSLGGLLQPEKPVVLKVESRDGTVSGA
Method in brief: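 Luminescent readout of luciferin produced by CYP3A4 (20 nM) dealkylation of Luciferin-PPXE, 25 uM (its KM). NADPH-driven reaction ran 60 min at RT after 10 min compound preincubation; data scaled to 57 uM ketoconazole as 100% inhibition.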

[17] = target: Cytochrome P450 3A4 (Homo sapiens) (UniProt P08684); experiment: qHTS Assay for Activators of Cytochrome P450 3A4 (AID 885); details: recombinant CYP3A4, Luciferin-PPXE luminescence, 60 min; series mostly up to 57.1 µM; further: nearly all actives have a fitted effect of over 65% in size
Method in brief: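 Activators are scored by enhanced luminescence from CYP3A4 conversion of luciferin-PPXE (25uM, equal to KM) to luciferin, after 60 min at RT with an NADPH-regenerating system.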

[18] = target: Cytochrome P450 2C19 (Homo sapiens) (UniProt P33261); experiment: qHTS Assay for Inhibitors and Substrates of Cytochrome P450 2C19 (AID 899); details: recombinant CYP2C19, luciferin-H EGE luminescence; series mostly up to 57.1 µM; further: nearly all actives have a fitted effect of over 60% in size; further: potency means the concentration at half of the fitted maximal effect
Cytochrome P450 2C19 (Homo sapiens), sequence (P33261 whole entry, looked up): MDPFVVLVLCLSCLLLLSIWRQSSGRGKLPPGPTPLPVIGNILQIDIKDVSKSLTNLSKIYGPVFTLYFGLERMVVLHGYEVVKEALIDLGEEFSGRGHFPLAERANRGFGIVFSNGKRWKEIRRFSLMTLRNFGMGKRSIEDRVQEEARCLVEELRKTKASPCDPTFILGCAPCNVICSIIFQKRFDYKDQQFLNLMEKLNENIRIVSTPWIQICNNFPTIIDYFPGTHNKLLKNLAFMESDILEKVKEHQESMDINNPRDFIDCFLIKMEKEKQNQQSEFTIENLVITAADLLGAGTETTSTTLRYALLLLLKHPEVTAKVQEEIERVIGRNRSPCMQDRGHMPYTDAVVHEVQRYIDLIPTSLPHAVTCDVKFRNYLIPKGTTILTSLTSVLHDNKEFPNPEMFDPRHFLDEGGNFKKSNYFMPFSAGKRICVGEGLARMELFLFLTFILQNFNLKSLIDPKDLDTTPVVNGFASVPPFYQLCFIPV
Method in brief: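 Reactions contain 5nM enzyme, 10uM Luciferin-H EGE (KM) and 50mM KPO4; compound preincubates 10 min at 37C, NADPH regeneration starts turnover for 60 min. Luminescence after detection reagent gives activity.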

[19] = Confirmation and Secondary Assay for Modulators of Hemoglobin Beta Chain Splicing at IVS2 654 locus (AID 910); details: HeLa EGFP-654 splicing reporter, GFP fluorescence, 48 h; series mostly up to 46.1 µM;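 further: HeLa cells stably carrying EGFP split by mutant beta-globin IVS2-654 intron; per-well total GFP intensity by laser scanning cytometry after 2-day treatment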
Method in brief: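 Readout: per-well total peak green fluorescence (488 nm ex, 500–520 nm em) from objects 5–250 µm, reflecting correct splicing of an EGFP-654 reporter. Compounds were applied for 2 days at 37 °C to overnight-plated HeLa EGFP-654 cells; controls were DMSO and 500 nM IVS2-654 PNA.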

[20] = qHTS assay for small molecule agonists of the antioxidant response element (ARE) signaling pathway (AID 651741; active means well fitted activation curve with a large enough effect in the signal ratio; the % refers to the signal ratio; further: potency means the concentration at half of the fitted maximal effect); details: HepG2 ARE-bla reporter, beta-lactamase FRET ratio, 16 h; series mostly up to 96 µM
Method in brief: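 Agonist activity is measured as ARE-driven beta-lactamase expression in a stable HepG2 reporter line, using 16 h compound treatment at 37 C and a FRET substrate fluorescence readout after 2 h.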

Measured: Potency

CC1=C2[C@@H]3OC(=O)[C@@H](C)[C@@H]3CC[C@]2(C)C=CC1=O
inactive: [1] | [2] | [3] | [4] | [5] | [6] | [7] | [8] | [9] | [10]

C[C@H](N)[C@@H](O)c1ccccc1
not listed: [4] | [16] | [17] | [18] | [19] | [20]
inactive: all other assays above

CN1Cc2c(ccc3c2OCO3)[C@@H]2[C@@H](O)Cc3cc4c(cc3[C@@H]21)OCO4
active: [16] 5.01 µM

CCN[C@]1(c2cccs2)CCCCC1=O
not listed: [10] | [16] | [17] | [18] | [19] | [20]
inactive: all other assays above

C[C@]12CC[C@H](O)C[C@@H]1CC[C@H]1[C@H]2CC[C@]2(C)C(=O)CC[C@@H]12
inactive: [16] | [17]

CN1CCc2cc3c(cc2[C@@H]1[C@@H]1OC(=O)c2c1ccc1c2OCO1)OCO3
active: [16] 0.794 µM | [18] 398 nM and 50.1 nM
inactive: [17]

CO[C@@H](C)[C@](O)(C(=O)OCC1=CCN2CC[C@@H](O)[C@H]12)C(C)C
inactive: [18]

CN(C)[C@@H]1C(=O)C(C(N)=O)=C(O)[C@]2(O)C(=O)C3=C(O)c4c(O)ccc(Cl)c4[C@](C)(O)[C@H]3C[C@@H]12
inactive: [11] | [2] | [13] | [6] | [8] | [9] | [14] | [15] | [10]

CC[C@]1(c2cccc(O)c2)CCCCN(C)C1
inactive: [1] | [12] | [3] | [7] | [14]
active: [10] 3.22 µM

N[C@H]1C[C@H]1c1ccccc1
not listed: [3] | [16] | [17] | [18] | [19] | [20]
inactive: all other assays above

CC(C)N(CC[C@@](C(N)=O)(c1ccccc1)c1ccccn1)C(C)C
not listed: [10] | [16] | [18] | [19] | [20]
inactive: all other assays above

CNC(=O)N(C)c1nnc(C(C)(C)C)s1
inactive: [17] | [19] | [20]

O=c1ccc2cc(O[C@H]3O[C@@H](CO)[C@@H](O)[C@@H](O)[C@@H]3O)c(O)cc2o1
not listed: [6] | [16] | [17] | [18] | [19] | [20]
inactive: all other assays above

COc1cc(N)c(Cl)cc1C(=O)N[C@@H]1CN2CCC1CC2
not listed: [10] | [16] | [17] | [18] | [19] | [20]
inactive: all other assays above

CC[C@H]1C(=O)OC[C@H]1Cc1cncn1C
active: [16] 3.16 µM
inactive: [17]

O=C1C(Cl)=C(Cl)C(=O)C(Cl)=C1Cl
active: [16] 2 µM | [20] 26.6 µM
inactive: [17] | [19]

O=C(O)COc1ccc(Cl)cc1Cl
inactive: [16] | [19]
active: [20] 48.6 µM

C[C@@H]1O[C@H](O[C@@H]2C=C3CC[C@H]4[C@@H](CC[C@]5(C)[C@@H](c6ccc(=O)oc6)CC[C@]45O)[C@@]3(C)CC2)[C@@H](O)[C@H](O)[C@@H]1O
not listed: [8] | [9] | [16] | [17] | [18] | [19] | [20]
inactive: all other assays above

CCNc1nc(Cl)nc(NC(C)C)n1
inactive: [16] | [19] | [20]

CCCCCCCCCc1ccc(O)cc1
active: [20] 75 µM and 30.6 µM
inactive: [17] | [19]

C[N+]1=Cc2cc3c(cc2CC1)OCO3
inactive: [16] | [18]

c1cncc([C@H]2CCCCN2)c1
active: [18] 5.01 µM
inactive: [16]

COc1cc2c(c(OC)c1OC)-c1ccc(O)c(=O)cc1[C@@H](NC(C)=O)CC2
inactive: [16] | [18]

CN[C@@H](C)[C@H]1CC[C@@H](N)[C@@H](O[C@@H]2[C@@H](O)[C@@H](O[C@H]3OC[C@@](C)(O)[C@@H](NC)[C@@H]3O)[C@H](N)C[C@@H]2N)O1 (tested in a mixture with another compound)
not listed: [16] | [17] | [18] | [19] | [20]
inactive: all other assays above

C[C@@]12CC[C@H](O)C[C@@H]1CC[C@H]1[C@@H]2C[C@@H](O)[C@]2(C)[C@@H](C3=CC(=O)OC3)CC[C@]12O
inactive: [18]

Clc1ccc([C@@H](OCCN2CCCCC2)c2ccccc2)cc1
inactive: [4]
active: [1] 3.55 µM | [3] 3.16 µM | [6] 4.55 µM | [7] 1.58 µM | [8] 3.16 µM | [10] 1.81 µM

ClC1=C(Cl)C2(Cl)C3C4CC(C5OC45)C3C1(Cl)C2(Cl)Cl (configuration not stated)
active: [20] 42.2 µM
inactive: [19] | [11] | [12] | [2] | [6] | [8] | [9] | [15]

CCc1cccc(CC)c1N(COC)C(=O)CCl
active: [20] 13.3 µM and 24.3 µM
inactive: [16] | [19]

COP(=S)(OC)Oc1ccc([N+](=O)[O-])cc1
inactive: [17] | [19] | [20]
active: [16] 3.98 µM

C[C@@]12CC[C@H](O)C[C@@H]1CC[C@H]1[C@H]2CC[C@@]2(C)[C@@H](C3=CC(=O)OC3)CC[C@]12O
active: [16] 3.16 µM
inactive: [17]

COC(=O)NC(=S)Nc1ccccc1NC(=S)NC(=O)OC
inactive: [16] | [19]
active: [20] 37.6 µM

COc1cc2c(cc1O)C[C@H]1c3c(cc(O)c(OC)c3-2)CCN1C
inactive: [17] | [18]

ClC(Cl)=C(c1ccc(Cl)cc1)c1ccc(Cl)cc1
inactive: [17] | [19]
active: [20] 66.8 µM
inactive and 7.94 µM (active): [16]

CN1C[C@H](CO)C=C2c3cccc4[nH]cc(c34)C[C@@H]21
inactive: [17]

c1ccc2c(c1)[nH]c1cnccc12
inactive: [16] | [19]
